# What was measured:
# Experiment in all cases: PBM binding z-score (relative to random genomic background probes); higher = stronger binding; sequences stand for … in GC…GCGATTGACAGCGTAGAATGAAGG
# [1] = tested on: PPARg:RXRa DBDmut IVT, anti-RXR (DBD mutation: RXRa K156A/R161A, NR concentration 270 nM, RXRa partner concentration 90 nM)
# Outline: (§1)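 Scanned fluorescence from custom Agilent 4×180K protein-binding microarrays was regression-normalized. Binding z-scores use random background probes as reference. Ligand-free nuclear receptor dimers were incubated on the arrays for 1 h and detected with antibodies against each partner (one per run).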
# [2] = tested on: PPARg:RXRa IVT, anti-PPARg (NR concentration 270 nM, RXRa partner concentration 90 nM)
# Outline: as §1
# [3] = tested on: PPARg DBDmut:RXRa IVT, anti-PPARg (DBD mutation: PPARg1 K132A/R137A, NR concentration 270 nM, RXRa partner concentration 90 nM)
# Outline: as §1
# [4] = tested on: PPARg DBDmut IVT, anti-PPARg (DBD mutation: PPARg1 K132A/R137A, NR concentration 270 nM)
# Outline: as §1
# [5] = tested on: PPARg homodimer (NR concentration 180 nM)
# Outline: as §1
# [6] = tested on: PXR:RXRa (NR concentration 270 nM, RXRa partner concentration 90 nM)
# Outline: as §1
# [7] = tested on: PXR homodimer (NR concentration 270 nM)
# Outline: as §1
# [8] = tested on: RARa:RXR (NR concentration 270 nM, RXRa partner concentration 90 nM)
# Outline: as §1
# [9] = tested on: RARa homodimer (NR concentration 270 nM)
# Outline: as §1
# [10] = tested on: RARb:RXRa (NR concentration 270 nM, RXRa partner concentration 90 nM)
# Outline: as §1
sequence,measurement,setting,value
TAGCCTAGGTCATTCACGGGCCAGTATAGAAAGC,PBM binding z-score,[1],1.89
same,PBM binding z-score,[2],2.6
same,PBM binding z-score,[3],1.17
same,PBM binding z-score,[4],0.147
same,PBM binding z-score,[5],2.35
same,PBM binding z-score,[6],2.01
same,PBM binding z-score,[7],-0.0937
same,PBM binding z-score,[8],2.84
same,PBM binding z-score,[9],0.0278
same,PBM binding z-score,[10],3.69
TCTGGTAGATCAAGCAGGTTAAGAAAGCCTGAGT,PBM binding z-score,[1],1.17
same,PBM binding z-score,[2],-0.178
same,PBM binding z-score,[3],-0.408
same,PBM binding z-score,[4],-0.683
same,PBM binding z-score,[5],-0.462
same,PBM binding z-score,[6],0.159
same,PBM binding z-score,[7],0.156
same,PBM binding z-score,[8],0.213
same,PBM binding z-score,[9],-0.519
same,PBM binding z-score,[10],-0.0969
CGAACTAGGTCATTGATAGGACAGTGAATAGTAA,PBM binding z-score,[1],7.92
same,PBM binding z-score,[2],8.26
same,PBM binding z-score,[3],4.2
same,PBM binding z-score,[4],1.01
same,PBM binding z-score,[5],1.71
same,PBM binding z-score,[6],1.43
same,PBM binding z-score,[7],0.351
same,PBM binding z-score,[8],1.93
same,PBM binding z-score,[9],0.346
same,PBM binding z-score,[10],3.4
CAGCCTAGGTCAGGGCCAGTATGGGAGGAACGTT,PBM binding z-score,[1],0.702
same,PBM binding z-score,[2],1.59
same,PBM binding z-score,[3],-1.71
same,PBM binding z-score,[4],-1.33
same,PBM binding z-score,[5],0.437
same,PBM binding z-score,[6],0.196
same,PBM binding z-score,[7],-0.864
same,PBM binding z-score,[8],0.839
same,PBM binding z-score,[9],-0.701
same,PBM binding z-score,[10],3.43
CAAACTAGGTTACGAAAGGTCAAAGTCGAATGAC,PBM binding z-score,[1],7.07
same,PBM binding z-score,[2],7.68
same,PBM binding z-score,[3],2.53
same,PBM binding z-score,[4],2.93
same,PBM binding z-score,[5],4.81
same,PBM binding z-score,[6],6.22
same,PBM binding z-score,[7],1.73
same,PBM binding z-score,[8],6.69
same,PBM binding z-score,[9],3.24
same,PBM binding z-score,[10],4.82
GATACAGGGTCAGCTAGAGCCCAGAGTATGGAAA,PBM binding z-score,[1],0.771
same,PBM binding z-score,[2],2.13
same,PBM binding z-score,[3],-0.422
same,PBM binding z-score,[4],-0.697
same,PBM binding z-score,[5],1.06
same,PBM binding z-score,[6],1.83
same,PBM binding z-score,[7],-0.197
same,PBM binding z-score,[8],2.74
same,PBM binding z-score,[9],-0.316
same,PBM binding z-score,[10],3.81
TCATATAGTTAAATGCTAGGTGAAAGTCCGATCT,PBM binding z-score,[1],2.22
same,PBM binding z-score,[2],0.879
same,PBM binding z-score,[3],0.746
same,PBM binding z-score,[4],1.69
same,PBM binding z-score,[5],1.11
same,PBM binding z-score,[6],0.631
same,PBM binding z-score,[7],0.356
same,PBM binding z-score,[8],0.763
same,PBM binding z-score,[9],1.49
same,PBM binding z-score,[10],0.272
TCGAGTAGGTTAGAGGCATTCAGAATGGCGTCGA,PBM binding z-score,[1],1.65
same,PBM binding z-score,[2],0.965
same,PBM binding z-score,[3],-0.829
same,PBM binding z-score,[4],-0.771
same,PBM binding z-score,[5],0.087
same,PBM binding z-score,[6],-0.51
same,PBM binding z-score,[7],-0.852
same,PBM binding z-score,[8],-0.767
same,PBM binding z-score,[9],-0.955
same,PBM binding z-score,[10],0.0217
CGTCCAAGGTCATAGGAGGGCAGTGAAGACAGAT,PBM binding z-score,[1],3.1
same,PBM binding z-score,[2],3.89
same,PBM binding z-score,[3],1.14
same,PBM binding z-score,[4],0.568
same,PBM binding z-score,[5],2.4
same,PBM binding z-score,[6],6.12
same,PBM binding z-score,[7],1.56
same,PBM binding z-score,[8],4.4
same,PBM binding z-score,[9],0.613
same,PBM binding z-score,[10],5.06
TGTCAAAGTACAAAGGTAACGTAAGTATCCACAC,PBM binding z-score,[1],-0.385
same,PBM binding z-score,[2],2.33
same,PBM binding z-score,[3],1.2
same,PBM binding z-score,[4],1.03
same,PBM binding z-score,[5],0.0149
same,PBM binding z-score,[6],0.587
same,PBM binding z-score,[7],-0.194
same,PBM binding z-score,[8],1.04
same,PBM binding z-score,[9],0.713
same,PBM binding z-score,[10],1.67
TCATATAGGTAAATGCTTGGTGAAAGTCCGATCT,PBM binding z-score,[1],4.12
same,PBM binding z-score,[2],2.04
same,PBM binding z-score,[3],1.15
same,PBM binding z-score,[4],1.07
same,PBM binding z-score,[5],0.653
same,PBM binding z-score,[6],0.501
same,PBM binding z-score,[7],0.156
same,PBM binding z-score,[8],0.651
same,PBM binding z-score,[9],1.11
same,PBM binding z-score,[10],0.221
TCTATTAGTTGCAGGGCAACCGACGAGTCCGTTT,PBM binding z-score,[1],2.17
same,PBM binding z-score,[2],1.01
same,PBM binding z-score,[3],0.15
same,PBM binding z-score,[4],1.26
same,PBM binding z-score,[5],0.494
same,PBM binding z-score,[6],0.353
same,PBM binding z-score,[7],0.498
same,PBM binding z-score,[8],0.391
same,PBM binding z-score,[9],0.736
same,PBM binding z-score,[10],0.851
AGAACGAGGGCACGCTGAGTTGACAGCAGAGTAG,PBM binding z-score,[1],3.94
same,PBM binding z-score,[2],3.77
same,PBM binding z-score,[3],1.38
same,PBM binding z-score,[4],0.377
same,PBM binding z-score,[5],0.462
same,PBM binding z-score,[6],1.46
same,PBM binding z-score,[7],-0.0837
same,PBM binding z-score,[8],1.24
same,PBM binding z-score,[9],-0.654
same,PBM binding z-score,[10],2.57
ACTATTAGTTGAGACGAGGGCAGCCGATAGGTTG,PBM binding z-score,[1],0.368
same,PBM binding z-score,[2],0.416
same,PBM binding z-score,[3],0.598
same,PBM binding z-score,[4],0.645
same,PBM binding z-score,[5],0.479
same,PBM binding z-score,[6],0.456
same,PBM binding z-score,[7],-0.0477
same,PBM binding z-score,[8],0.335
same,PBM binding z-score,[9],0.445
same,PBM binding z-score,[10],0.854
ATCTAAAGGTCGACGAGGTGAGTATACACCGTTT,PBM binding z-score,[1],0.916
same,PBM binding z-score,[2],2.35
same,PBM binding z-score,[3],0.97
same,PBM binding z-score,[4],0.877
same,PBM binding z-score,[5],1.81
same,PBM binding z-score,[6],3.26
same,PBM binding z-score,[7],0.284
same,PBM binding z-score,[8],3.76
same,PBM binding z-score,[9],1.29
same,PBM binding z-score,[10],3.91
TCGAGTAGGTTACGGGCATTCAGAATGGCGTCGA,PBM binding z-score,[1],3.6
same,PBM binding z-score,[2],3.2
same,PBM binding z-score,[3],-0.359
same,PBM binding z-score,[4],-0.95
same,PBM binding z-score,[5],-0.405
same,PBM binding z-score,[6],0.127
same,PBM binding z-score,[7],-0.967
same,PBM binding z-score,[8],0.109
same,PBM binding z-score,[9],-1.16
same,PBM binding z-score,[10],1.29
AGAATGAGGTTAAGATCAGGTAAACAGAATACAT,PBM binding z-score,[1],2.37
same,PBM binding z-score,[2],2.93
same,PBM binding z-score,[3],1.7
same,PBM binding z-score,[4],0.933
same,PBM binding z-score,[5],0.782
same,PBM binding z-score,[6],1.52
same,PBM binding z-score,[7],0.259
same,PBM binding z-score,[8],2.3
same,PBM binding z-score,[9],0.662
same,PBM binding z-score,[10],1.98
TGAATGAGGTTAAAGATCAAGGAACGTGGCGTCG,PBM binding z-score,[1],1.88
same,PBM binding z-score,[2],3.3
same,PBM binding z-score,[3],0.538
same,PBM binding z-score,[4],0.468
same,PBM binding z-score,[5],0.301
same,PBM binding z-score,[6],2.23
same,PBM binding z-score,[7],-0.137
same,PBM binding z-score,[8],3.64
same,PBM binding z-score,[9],0.0967
same,PBM binding z-score,[10],2.11
AATACCGGGTCATCGTAGGCCAGAGTACGCACAG,PBM binding z-score,[1],2.9
same,PBM binding z-score,[2],4.61
same,PBM binding z-score,[3],2.58
same,PBM binding z-score,[4],2.08
same,PBM binding z-score,[5],2.01
same,PBM binding z-score,[6],4.56
same,PBM binding z-score,[7],0.459
same,PBM binding z-score,[8],4.53
same,PBM binding z-score,[9],0.886
same,PBM binding z-score,[10],3.67
TCTGCTAGGTCAACGATGGTCAGCCAATCTGCTA,PBM binding z-score,[1],4.18
same,PBM binding z-score,[2],4.29
same,PBM binding z-score,[3],0.0146
same,PBM binding z-score,[4],-0.247
same,PBM binding z-score,[5],1.87
same,PBM binding z-score,[6],1.6
same,PBM binding z-score,[7],-0.979
same,PBM binding z-score,[8],2.02
same,PBM binding z-score,[9],-0.83
same,PBM binding z-score,[10],4.26
TCTAGCACGCCAGAGGGTCACTCAAGAGGTACGG,PBM binding z-score,[1],0.507
same,PBM binding z-score,[2],0.0659
same,PBM binding z-score,[3],-0.875
same,PBM binding z-score,[4],-0.824
same,PBM binding z-score,[5],0.566
same,PBM binding z-score,[6],1.56
same,PBM binding z-score,[7],-0.773
same,PBM binding z-score,[8],2.37
same,PBM binding z-score,[9],-0.679
same,PBM binding z-score,[10],2.04
CAGCCTGGGTCAGGGCCAGTATAGGAGGAACGTT,PBM binding z-score,[1],-0.161
same,PBM binding z-score,[2],1.32
same,PBM binding z-score,[3],-1.28
same,PBM binding z-score,[4],-1.68
same,PBM binding z-score,[5],0.728
same,PBM binding z-score,[6],0.109
same,PBM binding z-score,[7],-0.685
same,PBM binding z-score,[8],0.59
same,PBM binding z-score,[9],-0.125
same,PBM binding z-score,[10],2.83
TGAACGAGGTTAAAGATCAGGGAACGTGGCGTCG,PBM binding z-score,[1],1.29
same,PBM binding z-score,[2],2.81
same,PBM binding z-score,[3],0.475
same,PBM binding z-score,[4],-0.0335
same,PBM binding z-score,[5],0.615
same,PBM binding z-score,[6],1.99
same,PBM binding z-score,[7],-0.0143
same,PBM binding z-score,[8],2.94
same,PBM binding z-score,[9],-0.0319
same,PBM binding z-score,[10],1.95
CCTTACGGGTCACGAGGCTATAGCACGACGAGCG,PBM binding z-score,[1],3.61
same,PBM binding z-score,[2],4.78
same,PBM binding z-score,[3],0.556
same,PBM binding z-score,[4],-0.248
same,PBM binding z-score,[5],1.81
same,PBM binding z-score,[6],3.26
same,PBM binding z-score,[7],-0.243
same,PBM binding z-score,[8],4.45
same,PBM binding z-score,[9],0.264
same,PBM binding z-score,[10],4.23
